# Reference: PubChem BioAssay (NCI)
# About 79,000 compounds went through this panel and 15% of them were active in at least one assay; those are over-represented in the sample as a whole. A number with no mark means an inactive call. Calls of active or inactive are those of the source. Cut-off read from the data, not from the text of the source: active = growth inhibition above about 70%; inactive = the rest.
# How the values were obtained:
# [1] = NCI Yeast Anticancer Drug Screen. Data for the rad52 strain (AID 147);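 note: 0% = growth of vehicle-treated control cultures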; details: S. cerevisiae rad52 mutant growth inhibition, active compounds read high
# Procedure, shortened: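 Here a repair-compromised yeast strain receives each compound; its growth is then quantified and normalised to vehicle-only controls.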
# [2] = NCI Yeast Anticancer Drug Screen. Data for the wt1 strain (AID 149);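 note: 0% = growth of vehicle-treated wt1 cultures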; details: S. cerevisiae wt1 strain (SPY 50644) growth inhibition, active compounds read high
# Procedure, shortened: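 Readout: yeast growth inhibition, normalised to vehicle controls, in the wt1 strain exposed to test compounds.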
# [3] = NCI Yeast Anticancer Drug Screen. Data for the rad50EPP+ strain (AID 151);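 note: 0% = growth of vehicle-treated control cultures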; details: S. cerevisiae rad50 mutant strain, active compounds read high
# Procedure, shortened: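 Read-out is yeast growth inhibition relative to vehicle; cells used were the rad50EPP+ strain.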
# [4] = NCI Yeast Anticancer Drug Screen. Data for the mgt1 strain (AID 153); details: S. cerevisiae mgt1 mutant growth inhibition, active compounds read high
# Procedure, shortened: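 Measured: inhibition of mgt1 yeast growth by compound, normalized to vehicle-treated cultures.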
# [5] = NCI Yeast Anticancer Drug Screen. Data for the rad50 strain (AID 155);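 note: 0% = growth of vehicle-only cultures of the same strain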; details: S. cerevisiae rad50 strain growth inhibition, active compounds read high
# Procedure, shortened: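 Compounds were tested on a yeast strain with an engineered DNA damage repair alteration; the reported value is growth inhibition normalised to vehicle treatment.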
# [6] = NCI Yeast Anticancer Drug Screen. Data for the mec2-1 strain (AID 157); details: S. cerevisiae mec2-1 strain, active compounds read high
# Procedure, shortened: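 Using mec2-1 yeast: add compound, measure growth, express inhibition versus vehicle-treated cultures.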
# [7] = NCI Yeast Anticancer Drug Screen. Data for the rad14 strain (AID 159);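 note: 0% = growth of vehicle-treated control cultures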; details: S. cerevisiae rad14 strain growth inhibition, active compounds read high
# Procedure, shortened: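 Compound-treated yeast with a defined DNA-repair lesion; growth inhibition normalised to vehicle-treated cultures.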
# [8] = NCI Yeast Anticancer Drug Screen. Data for the sgs1 mgt1 strain (AID 161);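 note: 0% = growth of cultures given vehicle only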; details: S. cerevisiae sgs1 mgt1 strain, active compounds read high
# Procedure, shortened: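 This yeast growth screen uses a strain with defined DNA-repair lesions; compound-treated growth is compared with vehicle-treated growth.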
# [9] = NCI Yeast Anticancer Drug Screen. Data for the cln2 rad14 strain (AID 165);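 note: 0% = growth equal to vehicle treated cultures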; details: S. cerevisiae cln2 rad14 strain, active compounds read high
# Procedure, shortened: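 Yeast strain cln2 rad14, bearing defects in cell cycle control and DNA repair, serves as the test system; values reflect growth inhibition compared with vehicle.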
# [10] = NCI Yeast Anticancer Drug Screen. Data for the bub3 strain (AID 167); details: S. cerevisiae bub3 mutant strain, active compounds read high
# Procedure, shortened: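 Growth of a checkpoint-deficient yeast mutant is measured after compound exposure. Values represent inhibition relative to vehicle.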
# [11] = NCI Yeast Anticancer Drug Screen. Data for the wt2 strain (AID 169);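 note: 0% = growth of vehicle-treated yeast cultures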; details: S. cerevisiae wt2 strain growth inhibition, active compounds read high
# Procedure, shortened: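 Treated yeast vs. vehicle-treated yeast: growth inhibition determined.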
# [12] = NCI Yeast Anticancer Drug Screen. Data for the sgs1 strain (AID 173);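 note: 0% = growth of vehicle-only control cultures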; details: S. cerevisiae sgs1 mutant, active compounds read high
# Procedure, shortened: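 A genetically defined yeast mutant is incubated with the test compound, and its growth is compared to that of the same strain given vehicle.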
# [13] = NCI Yeast Anticancer Drug Screen. Data for the mlh1 rad18 strain (AID 175); details: S. cerevisiae mlh1 rad18 strain growth inhibition, active compounds read high
# Procedure, shortened: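 Steps: expose repair-defective yeast to compound; measure growth; express inhibition against vehicle-treated controls.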
# [14] = NCI Yeast Anticancer Drug Screen. Data for the rad18 strain (AID 177); details: S. cerevisiae rad18 mutant growth inhibition, active compounds read high
# Procedure, shortened: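 Measured value is growth inhibition of a yeast strain bearing a DNA repair alteration, referenced to vehicle-treated cells.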
# [15] = at 5.0 µM (retest, dose inferred, filed as 0.5)
# [16] = at 50.0 µM (retest, dose inferred, filed as 5.0)
smiles,measurement,setting,value
CCCCCCCCCCCC1N=C(N)NC(CCCO)=C1C(=O)OC (stereo not drawn),growth inhibition,[1]; at 1.2 µM,5%
same,growth inhibition,[1]; at 3.7 µM,99% (active)
same,growth inhibition,[1]; at 11.0 µM,99% (active)
same,growth inhibition,[1]; at 33.0 µM,99% (active)
same,growth inhibition,[1]; at 100.0 µM,99% (active)
same,growth inhibition,[2]; at 1.2 µM,15%
same,growth inhibition,[2]; at 3.7 µM,99% (active)
same,growth inhibition,[2]; at 11.0 µM,99% (active)
same,growth inhibition,[2]; at 33.0 µM,99% (active)
same,growth inhibition,[2]; at 100.0 µM,99% (active)
same,growth inhibition,[3]; at 1.2 µM,32%
same,growth inhibition,[3]; at 3.7 µM,81% (active)
same,growth inhibition,[3]; at 11.0 µM,99% (active)
same,growth inhibition,[3]; at 33.0 µM,99% (active)
same,growth inhibition,[3]; at 100.0 µM,98% (active)
same,growth inhibition,[4]; at 1.2 µM,46%
same,growth inhibition,[4]; at 3.7 µM,99% (active)
same,growth inhibition,[4]; at 11.0 µM,100% (active)
same,growth inhibition,[4]; at 33.0 µM,99% (active)
same,growth inhibition,[4]; at 100.0 µM,99% (active)
same,growth inhibition,[5]; at 1.2 µM,28%
same,growth inhibition,[5]; at 3.7 µM,99% (active)
same,growth inhibition,[5]; [15],28%
same,growth inhibition,[5]; at 11.0 µM,99% (active)
same,growth inhibition,[5]; at 33.0 µM,99% (active)
same,growth inhibition,[5]; [16],100% (active)
same,growth inhibition,[5]; at 50.0 µM,89.2% (active)
same,growth inhibition,[5]; at 100.0 µM,99% (active)
same,growth inhibition,[6]; at 1.2 µM,12%
same,growth inhibition,[6]; at 3.7 µM,99% (active)
same,growth inhibition,[6]; [15],7%
same,growth inhibition,[6]; at 11.0 µM,99% (active)
same,growth inhibition,[6]; at 33.0 µM,99% (active)
same,growth inhibition,[6]; [16],99% (active)
same,growth inhibition,[6]; at 50.0 µM,91.8% (active)
same,growth inhibition,[6]; at 100.0 µM,99% (active)
same,growth inhibition,[7]; at 1.2 µM,72% (active)
same,growth inhibition,[7]; at 3.7 µM,99% (active)
same,growth inhibition,[7]; at 11.0 µM,99% (active)
same,growth inhibition,[7]; at 33.0 µM,99% (active)
same,growth inhibition,[7]; at 100.0 µM,99% (active)
same,growth inhibition,[8]; [15],65%
same,growth inhibition,[8]; [16],99% (active)
same,growth inhibition,[8]; at 50.0 µM,88.4% (active)
same,growth inhibition,[9]; [15],21%
same,growth inhibition,[9]; [16],100% (active)
same,growth inhibition,[9]; at 50.0 µM,90.8% (active)
same,growth inhibition,[10]; at 1.2 µM,11%
same,growth inhibition,[10]; at 3.7 µM,99% (active)
same,growth inhibition,[10]; [15],6%
same,growth inhibition,[10]; at 11.0 µM,99% (active)
same,growth inhibition,[10]; at 33.0 µM,98% (active)
same,growth inhibition,[10]; [16],99% (active)
same,growth inhibition,[10]; at 50.0 µM,91.5% (active)
same,growth inhibition,[10]; at 100.0 µM,98% (active)
same,growth inhibition,[11]; at 1.2 µM,16%
same,growth inhibition,[11]; at 3.7 µM,99% (active)
same,growth inhibition,[11]; at 11.0 µM,99% (active)
same,growth inhibition,[11]; at 33.0 µM,99% (active)
same,growth inhibition,[11]; at 100.0 µM,99% (active)
same,growth inhibition,[12]; at 1.2 µM,48%
same,growth inhibition,[12]; at 3.7 µM,99% (active)
same,growth inhibition,[12]; at 11.0 µM,99% (active)
same,growth inhibition,[12]; at 33.0 µM,99% (active)
same,growth inhibition,[12]; at 100.0 µM,99% (active)
same,growth inhibition,[13]; [15],53%
same,growth inhibition,[13]; [16],99% (active)
same,growth inhibition,[13]; at 50.0 µM,85.5% (active)
same,growth inhibition,[14]; at 1.2 µM,67%
same,growth inhibition,[14]; at 3.7 µM,99% (active)
same,growth inhibition,[14]; at 11.0 µM,99% (active)
same,growth inhibition,[14]; at 33.0 µM,99% (active)
same,growth inhibition,[14]; at 100.0 µM,98% (active)
